From PubChem BioAssay come the findings set out here.

Calls of active or inactive are those of the source.

Experiment [1] deals with Plasmodium falciparum Sir2 (PF13_0152, Sir2A). The experiment can be described thus: Plasmodium falciparum Sir2A binding compounds – biochemical, small-molecule microarray, 635 nm fluorescence, primary screen (AID 1098).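 Further: score merges spot fluorescence intensity with its signal-to-noise ratio.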 The settings on record: fluorescence 635 nm, higher = more signal.
The nature of experiment [2]: probe aDKK1 binding to arrayed compounds – biochemical, biotinylated probe, 635/667 nm fluorescence, primary screen (AID 1099).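 Further: score merges 667nm spot fluorescence with signal to noise across triplicate slides.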 The note with it: small-molecule microarray, higher = more signal.
Experiment [3] in a line: probe aCHRDL2 binding to arrayed compounds – biochemical, biotinylated probe, 635/667 nm fluorescence, primary screen (AID 1100). The settings on record: small-molecule microarray, higher = more signal.
Experiment [4] in a line: change in splice reporter luminescence, either direction, cell-based, HEK293, spliceosome inhibition project, primary screen (AID 1101).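 Further: HEK293 cells carrying a splicing-competent luciferase reporter gene; test concentration not given here.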 The note with it: HEK293 splicing luciferase reporter, 24 h, higher = more signal, called active from +8 up or from −8 down. For orientation: A reporter such as luciferase makes a cellular process visible.
Experiment [5] addresses Fibroblast growth factor 10 (Homo sapiens) (UniProt O15520). The experiment can be described thus: compounds binding fibroblast growth factor 10 – biochemical, small-molecule microarray, 635 nm fluorescence, primary screen (AID 1102). The settings on record: FGF10 binding, fluorescence 635 nm, higher = more signal.
The test system of experiment [6] is glycogen synthase kinase-3 (GSK3A per assay name; protocol says GSK3B). The experiment can be described thus: compounds binding glycogen synthase kinase-3 – biochemical, small-molecule microarray, 635 nm fluorescence, GSK3A, primary screen (AID 1103). Further: the record names both GSK3A and GSK3B. The note with it: fluorescence 635 nm, higher = more signal.
Experiment [7] addresses Epidermal growth factor receptor (Homo sapiens) (UniProt P00533). The experiment can be described thus: compounds binding epidermal growth factor receptor – biochemical, small-molecule microarray, 635 nm fluorescence, primary screen (AID 1104).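 Further: score merges 667 nm emission intensity with spot signal to noise over triplicate slides.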 The settings on record: EGFR binding, higher = more signal.
In experiment [8] the target is Follistatin-related protein 3 (Homo sapiens) (UniProt O95633). The experiment can be described thus: compounds binding follistatin-related protein 3 – biochemical, small-molecule microarray, 635 nm fluorescence, primary screen (AID 1105).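 Further: score merges emission near 667 nm and signal to noise per printed spot across three slides.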 The note with it: FSTL3 binding, higher = more signal.
Sequence of Follistatin-related protein 3 (Homo sapiens) (O95633 whole entry, looked up): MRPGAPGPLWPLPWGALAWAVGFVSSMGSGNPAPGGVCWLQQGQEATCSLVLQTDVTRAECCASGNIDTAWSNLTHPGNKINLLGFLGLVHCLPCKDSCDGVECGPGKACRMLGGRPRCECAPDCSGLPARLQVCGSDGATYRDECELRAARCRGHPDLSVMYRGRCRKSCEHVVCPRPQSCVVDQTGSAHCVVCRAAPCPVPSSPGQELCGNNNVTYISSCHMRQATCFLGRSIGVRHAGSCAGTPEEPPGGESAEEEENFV
The target of experiment [9] is Dickkopf-related protein 1 (Homo sapiens) (UniProt O94907). The experiment can be described thus: small molecules binding DKK1 protein – biochemical, small-molecule microarray, 635 nm fluorescence scan, primary screen (AID 1106).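 Further: score merges emission near 667 nm with signal to noise over three replicate slides.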 The settings on record: higher = more signal.
Sequence of Dickkopf-related protein 1 (Homo sapiens) (O94907 whole entry, looked up): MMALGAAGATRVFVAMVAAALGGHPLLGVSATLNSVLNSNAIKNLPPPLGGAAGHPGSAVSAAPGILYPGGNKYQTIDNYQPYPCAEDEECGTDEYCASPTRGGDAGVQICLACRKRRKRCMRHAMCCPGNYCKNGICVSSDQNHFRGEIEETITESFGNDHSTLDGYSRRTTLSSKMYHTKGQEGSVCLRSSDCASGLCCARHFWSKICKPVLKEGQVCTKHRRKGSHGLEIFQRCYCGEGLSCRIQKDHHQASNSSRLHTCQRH
In experiment [10] the test system is Inhibin beta A chain (activin A). The experiment can be described thus: small molecules binding activin A – biochemical, small-molecule microarray, 635 nm fluorescence scan, primary screen (AID 1107).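 Further: mouse activin A protein probed at 4.33 µg/mL on printed slides; score merges bound-protein fluorescence near 667 nm with spot signal-to-noise.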 The settings on record: INHBA, higher = more signal.
Experiment [11] concerns Human papillomavirus type 1a protein E7 (residues 44-93). The experiment can be described thus: small molecules binding HPV E7 44-93 – biochemical, small-molecule microarray, residues 44-93, 635 nm fluorescence, primary screen (AID 1108).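 Further: E7 fragment applied at 1 µg/mL in TBST for 1 h at 4 C; score combines spot fluorescence with its signal to noise ratio.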 The settings on record: fluorescence 635 nm, higher = more signal.
Experiment [12] can be described thus: hepatitis C replication reporter changes, two-sided – Huh7 cells, luciferase reporter, HCV replication inhibitor project, primary screen (AID 1109).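 Further: huh7 hepatoma cells harbouring a luciferase neomycin HCV replicon reporter; luciferase luminescence as measure of HCV replicon replication; test concentration not given here.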 The settings on record: Huh7 HCV replicon luciferase reporter, 48 h; higher = more signal.
In experiment [13] the target is Left-right determination factor 2 (Homo sapiens) (UniProt O00292). The experiment can be described thus: small molecules binding LEFTY2 protein – biochemical, small-molecule microarray, 635 nm fluorescence scan, primary screen (AID 1110). The note with it: higher = more signal.
Sequence of Left-right determination factor 2 (Homo sapiens) (O00292 whole entry, looked up): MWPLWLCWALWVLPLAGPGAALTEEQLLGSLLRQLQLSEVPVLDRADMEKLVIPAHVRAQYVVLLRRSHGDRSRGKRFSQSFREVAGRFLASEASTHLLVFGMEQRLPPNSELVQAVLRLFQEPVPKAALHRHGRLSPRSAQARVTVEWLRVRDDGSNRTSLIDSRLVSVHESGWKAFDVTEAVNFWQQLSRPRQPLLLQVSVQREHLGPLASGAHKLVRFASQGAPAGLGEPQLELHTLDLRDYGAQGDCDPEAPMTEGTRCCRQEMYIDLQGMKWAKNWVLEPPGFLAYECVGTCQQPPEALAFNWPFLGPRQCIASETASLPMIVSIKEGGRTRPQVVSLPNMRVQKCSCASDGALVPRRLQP
The target of experiment [14] is Calmodulin-1 (Homo sapiens) (UniProt P0DP23). The experiment can be described thus: small molecules binding calmodulin-1 with EGTA – biochemical, small-molecule microarray, Cy5-labelled CALM1, profiling panel (AID 1111).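 Further: labelled calmodulin applied in Tris saline Tween buffer holding calcium plus EGTA and DTT.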 The note with it: Cy5-CALM1 binding fluorescence, higher = more signal.
Experiment [15] shares this target. The experiment can be described thus: small molecules binding Ca-loaded calmodulin-1 – biochemical, small-molecule microarray, Cy5-labelled CALM1, plus calcium, artefact control for SMM control-protein annotation, profiling panel (AID 1112).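 Further: score merges spot fluorescence with signal to noise from triplicate slides.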 The settings on record: Cy5-CALM1 binding fluorescence, higher = more signal.
Experiment [16] can be described thus: probe aWnt5a binding to arrayed compounds – biochemical, biotinylated probe, 635/667 nm fluorescence, primary screen (AID 1113).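 Further: score merges 667 nm fluorescence intensity with signal-to-noise per printed feature.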 The settings on record: small-molecule microarray, higher = more signal.
Experiment [17] is described as follows: probe aShh binding to arrayed compounds – biochemical, biotinylated probe, 635/667 nm fluorescence, primary screen (AID 1114).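 Further: probe is biotin-labelled aShh protein from a stem cell growth factor screen; measures binding of labelled protein to compounds printed on the slide; score merges feature fluorescence at 667 nm with signal-to-noise.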 The settings on record: small-molecule microarray, higher = more signal.
The nature of experiment [18]: probe aNog binding to arrayed compounds – biochemical, biotinylated probe, 635/667 nm fluorescence, primary screen (AID 1115).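 Further: probe is biotinylated aNog protein used at 0.15 µg/mL for 1 h at 4 C; z-score combines 667 nm fluorescence of each spot with its signal to noise.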 The note with it: small-molecule microarray, higher = more signal.
Experiment [19] has as its target Torsin-1A-interacting protein 1 (Homo sapiens) (UniProt Q5JTV8). The experiment can be described thus: compound microarray binding of lysate hLAP1 – cell lysate, small-molecule microarray, COS7 lysate, 635/667 nm fluorescence, primary screen (AID 1116). The settings on record: 635 nm fluorescence, higher = more signal.
Experiment [20] deals with Alpha-bungarotoxin (Bungarus multicinctus) (UniProt P60615). The experiment can be described thus: compounds binding labelled alpha-BTX control protein – biochemical, small-molecule microarray, Alexa647 label, 635/667 nm fluorescence, artefact control for SMM control protein annotation, profiling panel (AID 1117). The note with it: alpha-BTX-A647 binding fluorescence, higher = more signal.
Sequence of Alpha-bungarotoxin (Bungarus multicinctus) (P60615 whole entry, looked up): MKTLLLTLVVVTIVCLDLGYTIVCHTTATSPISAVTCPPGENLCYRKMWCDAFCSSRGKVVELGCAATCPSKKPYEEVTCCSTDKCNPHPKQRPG

Sequence of Fibroblast growth factor 10 (Homo sapiens) (O15520 whole entry, looked up): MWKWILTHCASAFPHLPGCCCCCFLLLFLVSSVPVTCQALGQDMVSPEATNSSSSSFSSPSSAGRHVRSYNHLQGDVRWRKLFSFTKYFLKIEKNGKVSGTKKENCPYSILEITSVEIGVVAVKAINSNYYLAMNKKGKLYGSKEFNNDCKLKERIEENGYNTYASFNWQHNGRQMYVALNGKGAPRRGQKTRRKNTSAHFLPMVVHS
Sequence of Torsin-1A-interacting protein 1 (Homo sapiens) (Q5JTV8 whole entry, looked up): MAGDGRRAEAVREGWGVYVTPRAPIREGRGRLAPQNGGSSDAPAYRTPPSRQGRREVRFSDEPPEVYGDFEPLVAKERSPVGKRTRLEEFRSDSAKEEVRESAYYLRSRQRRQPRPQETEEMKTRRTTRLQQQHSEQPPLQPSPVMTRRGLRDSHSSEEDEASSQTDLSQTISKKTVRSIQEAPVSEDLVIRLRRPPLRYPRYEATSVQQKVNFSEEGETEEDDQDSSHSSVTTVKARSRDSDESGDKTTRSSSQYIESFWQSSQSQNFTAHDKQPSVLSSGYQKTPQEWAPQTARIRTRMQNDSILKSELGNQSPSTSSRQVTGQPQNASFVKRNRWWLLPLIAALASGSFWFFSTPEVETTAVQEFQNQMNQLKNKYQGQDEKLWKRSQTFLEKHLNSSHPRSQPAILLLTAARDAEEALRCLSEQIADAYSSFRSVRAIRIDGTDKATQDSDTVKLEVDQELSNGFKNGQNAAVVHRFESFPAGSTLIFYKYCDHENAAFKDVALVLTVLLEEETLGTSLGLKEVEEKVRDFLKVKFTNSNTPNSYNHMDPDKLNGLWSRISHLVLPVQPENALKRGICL
Sequence of Epidermal growth factor receptor (Homo sapiens) (P00533 whole entry, looked up): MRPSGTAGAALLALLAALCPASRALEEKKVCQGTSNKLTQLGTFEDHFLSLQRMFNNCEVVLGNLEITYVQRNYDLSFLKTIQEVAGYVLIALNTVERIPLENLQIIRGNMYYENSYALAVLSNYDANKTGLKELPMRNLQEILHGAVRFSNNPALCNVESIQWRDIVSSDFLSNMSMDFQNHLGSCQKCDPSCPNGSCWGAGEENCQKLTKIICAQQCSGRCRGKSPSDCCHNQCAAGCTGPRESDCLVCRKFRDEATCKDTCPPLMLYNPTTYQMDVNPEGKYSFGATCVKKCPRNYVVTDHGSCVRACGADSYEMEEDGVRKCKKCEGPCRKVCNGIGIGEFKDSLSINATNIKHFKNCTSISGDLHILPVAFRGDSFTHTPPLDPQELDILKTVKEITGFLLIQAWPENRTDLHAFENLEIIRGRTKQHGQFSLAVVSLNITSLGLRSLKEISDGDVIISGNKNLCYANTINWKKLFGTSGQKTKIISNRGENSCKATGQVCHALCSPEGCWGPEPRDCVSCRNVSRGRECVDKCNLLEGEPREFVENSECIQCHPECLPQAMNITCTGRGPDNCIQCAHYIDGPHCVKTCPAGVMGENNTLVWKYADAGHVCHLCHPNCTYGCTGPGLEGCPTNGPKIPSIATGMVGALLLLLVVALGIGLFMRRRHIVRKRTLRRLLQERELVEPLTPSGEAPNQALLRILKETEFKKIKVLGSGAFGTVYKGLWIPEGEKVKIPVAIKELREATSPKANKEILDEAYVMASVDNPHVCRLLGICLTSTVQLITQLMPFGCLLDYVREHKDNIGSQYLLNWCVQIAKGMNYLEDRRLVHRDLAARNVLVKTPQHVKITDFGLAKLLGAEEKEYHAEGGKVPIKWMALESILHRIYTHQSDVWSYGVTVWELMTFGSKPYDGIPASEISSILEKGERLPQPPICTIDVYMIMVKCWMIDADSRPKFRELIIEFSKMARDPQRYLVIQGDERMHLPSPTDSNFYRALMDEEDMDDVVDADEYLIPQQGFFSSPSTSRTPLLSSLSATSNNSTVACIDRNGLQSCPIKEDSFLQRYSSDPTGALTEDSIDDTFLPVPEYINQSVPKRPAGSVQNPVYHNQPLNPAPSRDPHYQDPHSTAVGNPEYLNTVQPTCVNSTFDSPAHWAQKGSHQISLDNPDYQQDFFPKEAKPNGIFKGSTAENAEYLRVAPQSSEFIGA

For the compound `CC(C)C(=C=CC[C@@H](O)c1cccc(OCCO)c1)C[C@@H](O)c1ccccn1`, the composite z-score in experiment [1] is 0.862; in experiment [2], -0.261; in experiment [3], -0.315; in [5], 0.285; in [6] it was -0.366; in experiment [7], -0.604. Further, the composite z-score in experiment [8] is 0.0146; in experiment [9], 0.0852; in [10], 0.139; in experiment [11], 0.0406; in experiment [13] it was -0.315; in experiment [14], -0.303. The composite z-score in [15] was -0.207; in experiment [16] it was -0.152; in experiment [17], -0.154; in experiment [18], -0.104; in [19], 1.63; in [20] it was -0.142. Further, the figures for the z-score in experiment [4] and in [12] were 0.111 (inactive) and -0.658, respectively.

As to `CCOC(=O)C1=CCC(c2ccccc2)N(S(=O)(=O)c2ccc([N+](=O)[O-])cc2)C1` (stereo not given), the composite z-score in [1] is -0.0755; in [2] it was 0.36; in experiment [3], 0.507; in experiment [5], -0.16; in experiment [6] it was 0.265; in experiment [7], 0.0475. Further, the composite z-score was 0.163 in [8]; -0.115 in experiment [9]; 0.918 in [10]; 0.992 in [11]; -0.276 in experiment [13]; -0.36 in experiment [14]. The composite z-score in [15] was -0.0871; in [16], -0.147; in [17], 0.0048; in experiment [18], -0.425; in experiment [19] it was 0.853; in experiment [20], -0.165. In addition, the z-score is -0.33 (inactive) in [4] and -1.93 in [12].

For the compound `COCCCNC(=O)[C@@]1(c2ccc([N+](=O)[O-])cc2)CC(=O)N(CC23CC4CC(CC(C4)C2)C3)[C@@H]1c1ccc(CO)cc1I`, the composite z-score in [1] is 1.02; in [2] it was 0.541; in experiment [3], 0.847; in experiment [5], -0.0432; in [6] it was -0.115; in experiment [7], -0.392. Also, the composite z-score in experiment [8] is -0.36; in [9], -0.15; in experiment [10] it was 0.126; in [11] it was 0.952; in [13], -0.381; in experiment [14] it was 0.425. The composite z-score in experiment [15] was 0.729; in experiment [16], -0.104; in experiment [17], 0.337; in experiment [18], 0.536; in experiment [19], 0.157; in experiment [20], 1.22. Besides, the values for the z-score in [4] and in experiment [12] were 3.68 (inactive) and -3.15, respectively.

Consider `C=C[C@@H](OC)[C@H](OC(=O)Nc1ccc(OC)cc1)c1ccc(OC)c(O)c1`, for which the composite z-score in experiment [1] was -1.1; in experiment [2], -0.259; in [3], 0.601; in experiment [5] it was -0.818; in experiment [6] it was -0.465; in experiment [7] it was -0.75. Besides, the composite z-score was -1.11 in [8]; -0.642 in [9]; -0.267 in experiment [10]; -0.546 in experiment [11]; -1.86 in [13]; -0.56 in experiment [14]. Moreover, the composite z-score in experiment [15] was -0.194; in experiment [16], -0.154; in experiment [17], -0.367; in experiment [18] it was -0.45; in experiment [19], -0.386; in [20], -0.382. Moreover, the z-score was -0.657 (inactive) in experiment [4] and 0.15 in [12].

On to `O=C1c2ccccc2[C@](Cc2ccccc2I)(C(=O)NC2CC2)[C@H](c2ccc(CO)cc2)N1Cc1ccccc1C(F)(F)F`, for which the composite z-score in experiment [1] is 1.43; in experiment [2], -0.349; in experiment [3], 0.768; in experiment [5] it was 0.535; in [6], -0.265; in experiment [7], -0.922. For the same compound, the composite z-score was 0.32 in experiment [8]; -0.74 in experiment [9]; -0.771 in [10]; 1.45 in experiment [11]; -1.16 in experiment [13]; 0.463 in experiment [14]. The composite z-score was -0.541 in experiment [15]; -0.0735 in [16]; -0.147 in [17]; -0.484 in [18]; 0.103 in experiment [19]; 0.968 in experiment [20]. Further, the figures for the z-score in experiment [4] and in experiment [12] were -0.987 (inactive) and -2.2, respectively.
